# Assay outcomes (PubChem BioAssay)
# LGR2 antag: inhibitors of bursicon-induced LGR2 CRE-luciferase signal, primary screen, cell-based, HEK293, CRE-luciferase reporter, bursicon stimulation; Drosophila bursicon receptor LGR2 (rickets); bursicon-stimulated, 4 h; inhibition, % at 9.99 µM; actives 0.35% (n = 380,000); AID 720647, 2013;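 active means drop in luminescence signal, shown as inhibition above about 50% in the replicate tests, limit read from the data, passing the limit was not always enough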;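 further: agonist challenge used bursicon conditioned medium at about half maximal strength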
# HSP90 inh: HSP90 inhibitors, primary screen, cell lysate, luminescence | AID 1789, 2009 | actives 0.91% (n = 290,000) | Rabbit reticulocyte lysate, luciferase refolding luminescence, 3 h | inhibition, % at 5.6 µM;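 active means inhibition above the screen-wide mean plus 3 SD, computed separately per campaign, cut at about 16% in these data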;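 further: inhibitors lower the luminescence because luciferase stays unfolded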
# TROY signal inh: inhibitors of TROY-driven NF-kB signaling, primary screen, Q293 LMP1-TROYcd cells, NF-kB luciferase, uHTS | AID 1347056, 2019 | Q293 LMP1-TROYcd NF-kB luciferase reporter, 4 h | inhibition, % at 10 µM | actives 0.98% (n = 360,000);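 active means compounds whose plate-normalised and pattern-corrected inhibition of the luciferase reporter signal at the single screening dose is 50% or more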
# TWEAK Fn14 block: inhibitors of TWEAK-Fn14 signaling, primary screen, luciferase reporter cells, uHTS. TWEAK-stimulated Fn14 reporter cells, luciferase luminescence, 8 h. inhibition, % at 10 µM. actives 2% (n = 360,000). AID 1159606, 2016; in the data active means inhibition above about 50%
# Numbers stand for hits; – = inactive; ? = inconclusive; · = no result given. Sampled rows, rich in hits. Any-hit rate of the full collection: about 2.2%.
SMILES,LGR2 antag,HSP90 inh,TROY signal inh,TWEAK Fn14 block
C[C@H]1CN([C@@H](C)CO)C(=O)Cc2cc(NC(=O)Cn3cnnn3)ccc2O[C@H]1CN(C)C(=O)Nc1ccc(F)cc1,–,·,·,·
O=C(CSc1nc2nc(-c3cccs3)cc(C(F)(F)F)c2c(=O)[nH]1)Nc1ccc(F)c(F)c1,–,–,–,70
Cn1cnc(S(=O)(=O)N2C[C@H](O)COC[C@@H]3O[C@H](CC(=O)N4CCN(c5ccccc5)CC4)CC[C@H]32)c1,–,·,·,·
OC[C@@H]1CN(Cc2ccc(-c3ccccc3)cc2)C[C@H](n2cnc3c(NCc4ccc(F)cc4)ncnc32)O1,–,·,50,88
O=C(Nc1cccc2ccccc12)N(CCO)C1CCS(=O)(=O)C1 (stereo not drawn),–,–,51.5,64.0
CCCN(C)C[C@@H]1OCCCC[C@@H](C)Oc2ccc(NS(=O)(=O)c3ccc(C)cc3)cc2C(=O)N([C@H](C)CO)C[C@H]1C,–,·,·,·
Cc1cc(C(=O)Nc2cccc3c2O[C@H](CN(C)C(=O)Nc2ccc(C(F)(F)F)cc2)[C@@H](C)CN([C@H](C)CO)C3=O)n(C)n1,–,·,·,·
CCOc1ccc(N=Cc2c(C)[nH]n(-c3nc4ccccc4[nH]3)c2=O)cc1,63,–,–,–
COc1ccccc1NS(=O)(=O)c1cccc(C(=O)OCc2nc3ccccc3s2)c1,–,–,68,58
CCNC(=O)[C@@H]1[C@@H](CO)[C@@H]2Cn3c(ccc(C4=CCCC4)c3=O)[C@@H]2N1C(=O)C1CC1,–,·,·,·
Cc1nc(C)c(C(=O)O)s1,–,–,–,95
O=C(Nc1nnc(-c2ccc3c(c2)CCCC3)o1)c1c(F)cccc1F,–,–,–,52.8
Cc1ccc(C(=O)Oc2coc(CSc3nnc(NC(=O)C4CC4)s3)cc2=O)cc1C,–,–,82.5,–
CC(=O)Oc1ccc2c3c(c(=O)oc2c1C)CCCC3,–,–,–,–
O=C(Nc1ccc(F)cc1)N1CCCCN2[C@H](C1)[C@H](c1ccc(C#Cc3ccccc3)cc1)[C@@H]2CO,–,·,·,·
CCOc1ccc(NS(=O)(=O)c2cnc(Cl)c(Cl)c2)cc1,–,–,–,53.2
COC(=O)c1cc(=O)n(-c2ccc(F)cc2)c(=Nc2ccc(F)cc2)s1,?,–,–,50
COCC(=O)N(C[C@H]1N[C@H](CO)[C@@H]1c1ccc(-c2cccnc2)cc1)C(C)C,–,·,·,·
O=C(CCN1C(=O)NC2(CCCC2)C1=O)Nc1ccc(Sc2ccc(Br)cc2)cc1,–,·,–,–
O=C(NCC1CC1(Cl)Cl)Nc1ccc(Cl)c(Cl)c1 (stereo not drawn),–,–,53,–
NC(=O)c1ccsc1NC(=O)COC(=O)Cc1cccc2ccccc12,·,–,61,55
COc1ccc(CC(=O)N/N=C/c2cccnc2)cc1OC,–,–,–,–
Cc1nc2c(-c3ccccc3)c(C)nn2c(N)c1-c1ccccc1,·,–,–,–
CN(C)c1ccc(Nc2nc(N)c([N+](=O)[O-])c(N3CCOCC3)n2)cc1,–,–,70,–
c1ccc(-c2csc(Nc3ccccn3)n2)cc1,–,–,–,53.2
SMILES,LGR2 antag,HSP90 inh,TROY signal inh,TWEAK Fn14 block
O=[N+]([O-])c1ccc(NC(=S)NCCc2ccc(Cl)cc2)cc1,·,–,57,60
Cc1ccc2nc(-c3ccccc3)oc(=O)c2c1,–,–,–,108
C[C@H]1CN([C@@H](C)CO)C(=O)c2cc(C3=CCCCC3)cnc2O[C@@H]1CN(C)C(=O)c1ccccc1,–,·,·,·
O=C(C[C@H]1CC[C@H]2[C@@H](COC[C@@H](O)CN2S(=O)(=O)c2cccc(Cl)c2)O1)NC1CCC1,–,·,·,·
CC(=O)c1c(C)[nH]c(C(=O)CSc2nnc(-c3ccccc3)o2)c1C,·,–,–,96
COCC(=O)Nc1ccc2c(c1)OC[C@H](C)N(Cc1ccccc1)C[C@@H](C)[C@@H](OC)CN(C)C2=O,–,·,·,·
Cc1cc(C)n(-c2ccc(C(=O)N3CCc4ccccc43)cc2)n1,·,–,–,88
CCCC#Cc1ccc([C@H]2[C@H](CO)N3CCCCN(Cc4cccnc4)C[C@@H]23)cc1,–,·,·,·
CCC(=O)N1C[C@H](C)[C@@H](OC)CN(C)C(=O)c2ccc(NC(=O)Nc3ccccc3)cc2OC[C@H]1C,–,·,·,·
Cc1cc(C(=O)COc2ccc(C#N)cc2)c(C)n1-c1ccc2c(c1)OCO2,–,–,–,88.6
Cc1nnc(SCC(=O)NC23CC4CC(CC(C4)C2)C3)n(N)c1=O,–,–,85,97
CO[C@@H]1CN(C)C(=O)c2ccc(NS(C)(=O)=O)cc2OC[C@@H](C)N(C(=O)C2CCOCC2)C[C@H]1C,–,·,·,·
CC(=O)c1c[nH]c(C(=O)Nc2ccc(N3CCCCCC3)cc2)c1,–,·,–,69.0
